Pf growth 96h – P. falciparum growth inhibition at 96 hour, primary screen for plastid delayed-death inhibitors | hit rate 6.9% among 320,000 | P. falciparum luciferase reporter growth, 96 h | Potency, µM (top dose mostly 28.7 µM), for the others: at the highest dose activity change, negative = inhibition, usual class: inhibitors; also: potency is read from the fitted curve at half-maximal effect; % is scaled to controls: 0 for no effect and ±100 for the full control effect
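Readout is luminescence from an integrated firefly luciferase in P. falciparum. Red cells, 2% hematocrit and 0.05% parasitemia final, were cultured with compound through two parasite generations (96 hours) at 37 C, 5% CO2.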
NS1 inh – influenza NS1 inhibition. hit rate 0.4% among 270,000. Potency, µM (titrated, usually from 46.1 µM), for the others: at the highest dose activity, positive = more growth. AID 2326; calls by dose curve; also: potency is read from the fitted curve at half-maximal effect; actives are rising curves; nearly all actives have a fitted effect of over 50% in size
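Recovery from NS1-induced slow growth read by OD600 in budding yeast switched to galactose assay medium (pH 6.0, -URA) at 1:100 dilution. Compound 23 nl per well; the matching strain lacking NS1 serves as control.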
Shiga inhibitor – Shiga toxin inhibition. Vero cells, Shiga toxin protein synthesis inhibition reporter. inhibition, % at 38.7 µM. hit rate 9.2% among 290,000; in the data active = inhibition mostly above about 28%, no sharp cut-off; inactive = mostly below about 43%; also: 0% is about no effect
Sm TGR inh – S. mansoni TGR enzyme inhibition; Q962Y6; purified TGR, DTNB reduction, TNB absorbance 405 nm; Potency, µM (titrated, usually from 114 µM), without a hit: top-dose activity change, negative = inhibition, most hits filed as inhibitors; hit rate 3% among 360,000; AID 485364; also: potency is read from the fitted curve at half-maximal effect; % is scaled to controls: 0 for no effect and ±100 for the full control effect; nearly all actives have a fitted effect of over 60% in size
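First, TGR (20 nM dispensed) and NADPH were mixed with compound. Second, a 15 min room-temperature incubation followed. Third, further NADPH and then DTNB were added to start the reaction. Finally, TNB absorbance was monitored kinetically.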
Cycloheximide cs – counter-screen for Shiga toxin inhibitors: cycloheximide protein synthesis inhibition; cell reporter, cycloheximide protein synthesis inhibition counterscreen; max response, %; hit rate 12% among 300,000; in the data active = max response mostly above about 13%, no sharp cut-off; inactive = mostly below about 14%; also: read at 38.3 µM for the half of the compounds with a filed dose; 0% is about no effect
Pf growth 48h – P. falciparum growth inhibition at 48 hours (one generation); Potency, µM (top dose mostly 28.7 µM), for the others: at the highest dose activity change, negative = inhibition, hits mostly inhibitors; P. falciparum luciferase growth in erythrocytes, 48 h; hit rate 5.9% among 310,000; also: potency is read from the fitted curve at half-maximal effect; % is scaled to controls: 0 for no effect and ±100 for the full control effect
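Cell-based growth assay: transgenic P. falciparum expressing firefly luciferase, cultured in red cells within RPMI 1640 containing 0.5% w/v Albumax, 24 mM bicarbonate and gentamycin. A drop in luciferase activity indicates inhibition.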
An asterisk follows results filed as active; ? = inconclusive; . = not tested or not shown; + = active, no number; [ ] = another dose, or the depositor's remark. An excerpt weighted towards active compounds, which were near 21% of everything screened. Unless noted, calls follow the shape of the dose curve; as a rule, active = well fitted curve in the direction sought with a large enough effect; inconclusive = small, poorly fitted or top-dose-only effect, or another doubt; inactive = no such curve, though single readings can be large; an effect the other way counts as inactive or inconclusive.

SMILES	Pf growth 96h	NS1 inh	Shiga inhibitor	Sm TGR inh	Cycloheximide cs	Pf growth 48h
CSc1ncccc1C(=O)Nc1cccc(C)n1	39.6%	0.5%	31.1	7.0%	11.5	37.8%
Cc1ccc(S(=O)(=O)c2nnn(CC(=O)Nc3ccccc3C)c2N)cc1C	.	.	.	3.2%	.	.
COc1cccc(C(=O)C2CCCN(Cc3cccc(OCCO)c3)C2)c1 (stereo not drawn)	4.65µM*	-4.0%	-3.6	-1.0%	-2.9	?
C=CCS(=O)(=O)N1CCCC(N(C)CCc2ccc(OC)c(OC)c2)C1 (stereo not drawn)	5.22µM*	-1.0%	7.0	-27.4%	-1.2	?
Cc1ccccc1NC(=S)NC(=O)c1cncc(Br)c1	14.2%	23.0%	-76.0	12.6µM*	6.6	2.8%
COc1ccc(-c2[nH]ncc2CNCC(C)(C)N2CCOCC2)cc1F	?	-6.7%	-22.0	-2.0%	-3.8	-6.9%
COc1ccc(NC(=O)/C=C/C(=O)O)c(OC)c1	27.5%	-0.5%	12.4	2.5%	-2.0	15.1%
CC(C)NC(=O)c1ccc(-n2nc(C(F)(F)F)c3c2CCCC3)cc1	?	-1.1%	-14.0	-1.8%	-4.0	?
Cc1ccc2[nH]c3c(=O)n(CCCN4CCOCC4)cnc3c2c1	.	4.3%	33.0	-1.5%	10.4	31.5%
Cc1cccc(N2CN(Cc3ccco3)CNC2=S)c1C	?	16.5%	53.8	3.7%	-2.0	-13.2%
COc1ccc(C(=O)/C=C/c2ccc(OC)c(COc3ccc(F)cc3)c2)cc1	0.0%	-7.5%	-13.0	-20.2%	-1.3	?
O=C(Nc1ncc(Cc2cccc([N+](=O)[O-])c2)s1)c1ccco1	17.5%	-4.6%	101.7*	0.0%	29.5*	71.1%
O=C(Cc1ccc(S(=O)(=O)N2CCOCC2)s1)Nc1ccccc1Br	3.7µM*	5.1%	2.3	-15.4%	-1.7	2.33µM*
O=C(CN(Cc1cccs1)C(=O)c1csnn1)NC1CCCC1	?	4.4%	6.4	-21.7%	-4.6	-4.8%
O=C(O)C1CSC(c2coc3ccccc3c2=O)N1 (stereo not drawn)	?	-33.5%	12.6	2.51µM*	13.9*	-8.3%
O=C(CSc1nc(-c2ccc(Cl)cc2)cs1)Nc1cccc([N+](=O)[O-])c1	?	-17.6%	53.5*	0.3%	38.1*	-13.0%
O=C(O)CCn1c(CO)nc2ccccc21	60.5%	-3.1%	1.7	.	-3.6	7.7%
O=[N+]([O-])c1ccc(OCC2CC(c3ccccc3)=NO2)cc1 (stereo not drawn)	20.9%	2.7%	8.0	1.8%	0.9	17.7%
Cc1cc(Cl)ccc1OC(C)C(=O)Nc1ccccc1N1CCOCC1 (stereo not drawn)	.	-47.3%	-9.0	3.8%	-1.8	7.38µM*
CCc1ccccc1NC(=O)CC(c1ccc(F)cc1)N1Cc2ccccc2C1=O (stereo not drawn)	.	.	.	1.3%	.	.
Cc1cc2ccccn2c1C(=S)NC(=O)c1ccccc1	-23.7%	-3.0%	37.2*	-2.7%	15.8	10.6%
CC1=CC(C/C(C)=C/COc2ccc3ccc(=O)oc3c2)OC1=O (stereo not drawn)	33.0%	-2.6%	23.9*	-29.8%	15.5*	-7.3%
COc1cc(-c2noc(-c3cccc(Cl)c3)n2)cc(OC)c1OC	14.7µM*	-0.5%	-8.6	1.2%	-0.5	27.1%
CCc1ccccc1Nc1nn2c(=O)c3ccc(C(=O)NC(C)C)cc3nc2s1	.	.	.	9.5%	.	.
COc1ccccc1-c1nnc(SCC(=O)NC2CCCCC2)n1C	?	-14.9%	-19.4	8.2%	-2.0	13.6%
SMILES	Pf growth 96h	NS1 inh	Shiga inhibitor	Sm TGR inh	Cycloheximide cs	Pf growth 48h
COc1ccc2ccccc2c1C1CC(=O)N2CN(C)CSC2=C1C#N (stereo not drawn)	1.9%	?	21.2	10µM*	-4.6	0.0%
O=C(OCc1nnc(-c2ccccc2)o1)c1ccc(Br)o1	0.7%	.	.	-2.6%	.	30.7%
COc1ccc2c(C(=O)c3ccc(C)cc3)n(CCCC(N)=O)[n+]([O-])c2c1	19.8%	.	.	-9.9%	.	?
COc1ccccc1N1CCN(C2CC(=O)N(c3ccccc3)C2=O)CC1 (stereo not drawn)	?	-7.7%	-21.2	?	0.2	?
CCOC(=O)c1c(C)oc2c1c1c(c3ccccc32)OCN(Cc2ccccn2)C1	217.6%	-21.6%	88.5*	0.355µM*	34.7*	104.3%
CC(C)c1ccc(NC(=O)CSc2ncccc2C(=O)Oc2cccc([N+](=O)[O-])c2)cc1	?	?	35.8*	-3.9%	45.7*	74.7%
Cc1ccc(SCC(=O)NCC(C)C)cc1	38.3%	2.3%	44.0*	0.0%	12.3	74.6%
NS(=O)(=O)c1ccc(CCN=Cc2ccccc2O)cc1	13.8%	15.7%	8.2	-0.2%	-3.1	8.1%
CCn1c(SCC(=O)c2ccc(O)c(O)c2)nnc1-c1ccccc1	?	29.9%	60.6	-28.2%	33.5*	?
O=C(CN1CCC(NC(=O)c2ccccc2F)CC1)NCc1ccc(F)cc1	.	5.6%	17.8	-2.5%	-3.3	13.1µM*
COC(=O)c1ccc(CSc2nnc(-c3c[nH]c4ccccc34)n2-c2ccccc2)cc1	-101.4%	-40.7%	+	-2.9%	18.3*	?
CCc1ccc(S(=O)(=O)c2cnc3ccc(OC)cc3c2N2CCCC(C)C2)cc1 (stereo not drawn)	.	.	.	2.2%	.	.
COc1cc(C2CC(=O)N3CN(c4ccccc4C)CSC3=C2C#N)cc(OC)c1OC (stereo not drawn)	?	-15.4%	-6.7	?	-1.2	?
CCOC(=O)c1c(NC(=O)CN2C(=O)NC3(CCCCC3)C2=O)sc(C)c1-c1ccc(C)cc1	9.28µM*	3.2%	0.3	0.0%	3.9	14.7µM*
CCOc1ccc(N2C(=O)CC(N3CCN(c4ccccc4OC)CC3)C2=O)cc1 (stereo not drawn)	2.62µM*	-14.5%	16.6	39.8µM*	1.1	2.94µM*
Cc1ccsc1C(=O)C1CCCN(Cc2cccn2-c2ccc(Cl)cn2)C1 (stereo not drawn)	?	-44.1%	-10.4	18.2%	-2.2	3.7µM*

Assay outcomes from PubChem BioAssay.
